Structures are written as SMILES. Activity calls are given as the source filed them. Calls come from the whole dose curve; as a rule, active = well fitted curve in the direction sought with a large enough effect; inconclusive = small, poorly fitted or top-dose-only effect, or another doubt; inactive = no such curve, though single readings can be large or run the other way.

The target of this assay is Alpha-galactosidase (Coffea arabica) (UniProt Q42656). In words: Counterscreen for Glucocerebrosidase Inhibitors: qHTS Assay for Coffee Bean alpha-Galactosidase at pH 4.5 (AID 957). The note with it: purified coffee bean alpha-galactosidase, fluorogenic substrate; series mostly up to 76.9 µM. The source says: NIH Chemical Genomics Center [NCGC]
Sequence of Alpha-galactosidase (Coffea arabica) (Q42656 whole entry, looked up): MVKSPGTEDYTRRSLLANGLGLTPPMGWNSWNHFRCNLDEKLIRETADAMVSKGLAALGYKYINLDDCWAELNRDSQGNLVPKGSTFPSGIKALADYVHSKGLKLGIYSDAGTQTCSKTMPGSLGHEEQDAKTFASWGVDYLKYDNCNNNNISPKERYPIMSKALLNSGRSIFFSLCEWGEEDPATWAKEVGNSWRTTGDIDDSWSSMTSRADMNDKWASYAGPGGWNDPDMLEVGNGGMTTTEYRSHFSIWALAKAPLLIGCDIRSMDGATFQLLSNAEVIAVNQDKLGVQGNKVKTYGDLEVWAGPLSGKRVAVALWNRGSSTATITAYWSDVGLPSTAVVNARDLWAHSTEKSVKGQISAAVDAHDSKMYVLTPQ
NIH Molecular Libraries Screening Centers Network [MLSCN]
PI Name: Zheng, Wei [NIH]
Alpha-galactosidase is a homodimeric glycoprotein that hydrolyzes the terminal alpha-galactosyl moieties from glycolipids and glycoproteins. Deficiency of this enzyme results in Fabry Disease with progressive accumulation of globotriaosylceramide and other glycosphingolipids in vascular endothelial cells that causes renal failure, myocardial infarction and stroke, and premature death in patients. It has reported that the improper folding and trafficking of alpha-galactosidase resulted from the genetic mutations may account for a significant numbers of Fabry patients. […] We optimized this coffee bean alpha-galactosidase assay in 1536-well plate format as a counter-screen assay for identifying the selective small molecule inhibitors of other lysosomal enzymes.
NCGC Assay Protocol Summary:
This is a fluorogenic enzyme assay with 4-Methylumbelliferyl alpha-D-galactopyranoside as the substrate and green coffee bean […] (from Sigma-Aldrich) as the enzyme preparation. Upon the hydrolysis of this fluorogenic substrate, the resulting product, […]. 4-Methyllumbelliferone, can be excited at 365 nm and emits at 440 nm which can be detected by a standard fluorescence plate reader. Data were normalized to the controls for basal activity (without enzyme) and 100% activity (with enzyme). In the AC50 values were determined from concentration-response data modeled with the standard Hill equation.
Assay buffer: 50 mM citric acid, 0.005% Tween-20, pH 4.5. (pH 5.9 is an optimal condition for this enzyme assay. This assay in pH 4.5 is used for comparison the inhibitor activities with the human alpha-galactosidase assay)
1536-well assay protocol for the coffee bean alpha-galactosidase:
(1) Add 2 ul/well of enzyme (2 nM final)
(2) Add 23 nL compounds in DMSO solution. The final titration was 0.7 nM to 77 uM.
(3) Add 1 ul of substrate (80 uM final)
(4) Incubate at room temperature for 20 min.
(5) Add 2 ul stop solution (1M NaOH and 1M Glycine mixture, pH 10)
(6) Detect the assay plate in a ViewLux plate reader (PerkinElmer) with Ex=365 nm and Em=440nm.
Keywords: Alpha-galactosidase, Fabry Disease, pharmacological chaperone, chaperone therapy, high throughput screening, alpha-galactosidase inhibitor, MLSMR, MLSCN, NIH Roadmap, qHTS and NCGC
For orientation: The purpose of a counterscreen is to sort out artefacts and off-target activity.
With `CC(=O)OCC1=C(C(=O)O)N2C(=O)[C@@H](NC(=O)Cc3cccs3)[C@@H]2SC1`, the molecule was called inactive.

As to `N=C(N)SCCc1cccc(CCSC(=N)N)c1`, the molecule was classed as inactive.

With `COc1ccc2c(c1)c(CC(=O)O)c(C)n2Cc1ccc(F)cc1`, the call was inactive.

In the case of `CCN(CC)C(=O)N[C@H]1C[C@H]2c3cccc4[nH]cc(c34)C[C@@H]2N(C)C1`, the molecule was classed as inactive.

In the case of `COc1cc([C@@H](O)CO)ccc1OS(=O)(=O)O`, the call was inactive.

With `Cn1c(=O)c2c(nc(/C=C\c3cccc(Cl)c3)n2C)n(C)c1=O`, the call was inactive.

For the molecule `Cc1ccccc1[C@@H](OCCN(C)C)c1ccccc1`, the molecule was classed as inactive.

For the molecule `Cc1ccccc1/C=C\C1=NCCN1`, the molecule was called inactive.

Turning to `NC(=O)c1ccc(OC[C@H](O)CN2CC=C(c3ccc(F)cc3)CC2)cc1`, the molecule was classed as inactive.

Turning to `C=CCN1C[C@@H](C)N([C@H](c2ccc(C(=O)N(CC)CC)cc2)c2cccc(OC)c2)C[C@H]1C`, the result was inactive.

In the case of `O=C(/C=C\c1ccc(O)c(O)c1)OCCc1ccccc1`, the molecule was called inactive.

`C[C@H](Oc1ccc(Oc2cnc3ccc(Cl)cc3n2)cc1)C(=O)O`: the outcome was inactive.

For `CC(=O)O[C@@H]1C[C@]2(C)[C@H](C[C@@H](O)[C@H]3[C@@]4(C)CC[C@@H](O)[C@@H](C)[C@@H]4CC[C@@]32C)/C1=C(\CCC=C(C)C)C(=O)O`, the molecule was called inactive.

Regarding `O=C(O)CNC(=O)[C@@H](CS)Cc1ccccc1`, the molecule was classed as inactive.

For the molecule `COc1ccc(CCNC[C@H](O)c2ccc(O)cc2)cc1OC`, the molecule was classed as inactive.

On to `CN1CCc2c(cc(O)c(O)c2Cl)[C@H](c2cccc(Cl)c2)C1`, for which the outcome was inactive.

For `CCCCCCCCCC(=O)N[C@@H](CN1CCOCC1)[C@@H](O)c1ccccc1`, the result was inactive.

In the case of `CCCCCCCCCCCCC/C=C\[C@@H](O)[C@@H](N)CO`, the molecule was called inactive.

For the molecule `CCCCC#Cc1nc(N)c2ncn([C@@H]3O[C@@H](C(=O)NCC)[C@H](O)[C@@H]3O)c2n1`, the outcome was inactive.

In the case of `O=c1[nH]c(=O)n([C@H]2C[C@H](O)[C@H](CO)O2)cc1/C=C\Br`, the outcome was inactive.

As to `COc1ccccc1OC[C@H](O)CN1CCN(CC(=O)Nc2c(C)cccc2C)CC1`, the molecule was classed as inactive.

As to `Nc1ncnc2c1ncn2[C@@H]1CCCO1`, the outcome was inactive.

`Fc1ccc(C(c2ccc(F)cc2)N2CCN(C/C=C\c3ccccc3)CC2)cc1`: the result was inactive.

Take `CN(C)[C@@H]1C(=O)C(C(N)=O)=C(O)[C@]2(O)C(=O)C3=C(O)c4c(O)ccc(Cl)c4[C@H](O)[C@H]3C[C@@H]12`: the call was inactive.

`O=C1O/C(=C\Br)CC[C@@H]1c1cccc2ccccc12`: the molecule was called inactive.

Consider `CC(N)=NCCC[C@H](N)C(=O)O`, for which the result was inactive.

Take `CC(=O)N[C@@H](C(=O)O)C(C)(C)SN=O`: the outcome was inactive.

Consider `CSc1nc(N)c2ncn([C@@H]3O[C@@H](COP(=O)(O)OP(=O)(O)OP(=O)(O)O)[C@@H](O)[C@H]3O)c2n1`, for which the outcome was inactive.

Consider `O=c1cc(O)cc(/C=C\c2ccc(O)c(O)c2)o1`, for which the call was inactive.

With `Oc1cc(O)cc(/C=C\c2ccc(O)c(O)c2)c1`, the call was inactive.

Turning to `Oc1cc2c(cc1O)[C@H]1c3ccccc3CN[C@@H]1CC2`, the molecule was classed as inactive.

In the case of `CN1CCN2c3ccccc3Cc3ccccc3[C@@H]2C1`, the molecule was classed as inactive.

For the molecule `CC1CCN(CC[C@@H]2CCCN2S(=O)(=O)c2cccc(O)c2)CC1`, the call was inactive.

With `CN(C)CC[C@H](c1ccc(Br)cc1)c1ccccn1`, the molecule was called inactive.

Take `COc1cc([C@H](O)C(=O)O)ccc1O`: the outcome was inactive.

Regarding `C=CCN1CCc2c(cc(O)c(O)c2Br)[C@H](c2ccccc2)C1`, the call was inactive.

Regarding `C=CCN1CCc2c(cc(O)c(O)c2Cl)[C@H](c2ccccc2)C1`, the molecule was called inactive.

Turning to `NS(=O)(=O)c1cc2c(cc1Cl)N[C@@H]([C@@H]1C[C@@H]3C=C[C@H]1C3)NS2(=O)=O`, the call was inactive.

For the molecule `CC[C@]1(C)CC(=O)NC1=O`, the molecule was called inactive.

In the case of `C[C@H](N)C1CCC(C(=O)Nc2ccncc2)CC1` (stereo not given in full), the molecule was classed as inactive.

(Values after PubChem BioAssay (NCATS).)
